Cardio protect: protects H9c2 cardiomyocytes from peroxide injury; H2O2 injury protection, ATPLite, 2 h; protection from H2O2 cell death, % at 20 µM; 360,000 tested, 0.63% active; AID 588492;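 active = compounds giving at least 50% protection of heart cells from peroxide-induced death in the single-dose screen, raw or plate-pattern-corrected value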;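 also: 0% = DMSO wells with peroxide and 100% = DMSO wells without peroxide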
PHOSPHO1 block: blocks human PHOSPHO1 phosphatase activity; inhibition, % at 13.3 µM; AID 1565; Q8TCT1; recombinant PHOSPHO1, absorbance phosphatase assay; 290,000 tested, 1.1% active; in the data active = inhibition above about 60%
ALR H2O2 inh: human ALR oxidase inhibition via reduced H2O2; 290,000 tested, 3.8% active; P55789; inhibition, % (no concentration beside the values); purified ALR, DTT oxidation, H2O2 HRP-luminol luminescence; AID 485317;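 active = mean replicate inhibition above about 79%, with every replicate also reaching it, limit read from the data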
Target sequence (P55789 whole entry, looked up): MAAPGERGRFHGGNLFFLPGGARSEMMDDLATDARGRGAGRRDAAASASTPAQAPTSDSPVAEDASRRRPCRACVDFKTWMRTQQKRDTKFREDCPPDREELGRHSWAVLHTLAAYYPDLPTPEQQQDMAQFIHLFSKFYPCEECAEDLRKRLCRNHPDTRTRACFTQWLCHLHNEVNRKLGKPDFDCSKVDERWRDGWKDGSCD
PfG6PD inh: PfG6PD (Plasmodium falciparum) enzyme inhibition; PfGluPho enzyme, NADPH resazurin-diaphorase fluorescence; inhibition, % at 20 µM; 350,000 tested, 0.78% active; AID 504690;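 active = inhibition reaching at least a set limit at 20 µM in the primary screen, cut at about 59% in these data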;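 also: 0% = DMSO wells with substrate and 100% = DMSO wells lacking glucose-6-phosphate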
PfM18AAP inh: blocks P. falciparum M18 aspartyl aminopeptidase; recombinant PfM18AAP, H-Glu-NHMec fluorogenic cleavage; inhibition, % at 7.35 µM; 290,000 tested, 1.2% active;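 active = inhibition above the campaign mean inhibition over all tested compounds plus 3 SD, cut at about 28% in these data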;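 also: 0% = plate median of test compound wells and 100% = 2 mM ZnCl2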
* marks the source's active call; other numbers are inactive results. Most compounds without a hit are left out; they make up all but 5.6% or so of the library.

Screening COc1ccc2[nH]c(=O)c(CN(Cc3cccs3)S(=O)(=O)c3c(C)ccc4nsnc34)cc2c1 returned Cardio protect 69*, PHOSPHO1 block -2, ALR H2O2 inh -3, PfG6PD inh 3 and PfM18AAP inh 0.
`O=C(CN1C(=O)NC2(CCCc3ccccc32)C1=O)NCc1ccco1` (stereo not given) gave Cardio protect -7, PHOSPHO1 block 5, ALR H2O2 inh -6, PfG6PD inh -13 and PfM18AAP inh -9.
For c1ccc(CSc2nnc(-c3c[nH]c4ccccc34)o2)cc1 the results were Cardio protect -13, PHOSPHO1 block -29, PfG6PD inh 34 and PfM18AAP inh 7.
For CCOc1ccc(CN(C(=O)c2cccs2)C2CCS(=O)(=O)C2)cc1 (stereo not given) the results were Cardio protect 0, PHOSPHO1 block 11, ALR H2O2 inh 3, PfG6PD inh 8 and PfM18AAP inh -14.
Screening O=C1OC(/C(=C\Nc2cc(Cl)ccc2O)[N+](=O)[O-])c2ccccc21 (stereo not given) returned Cardio protect -7, PHOSPHO1 block 28, ALR H2O2 inh 39, PfG6PD inh -10 and PfM18AAP inh 41*.
Screening Cc1cc(C)nc(SCNC(=O)c2ccccc2)n1 returned Cardio protect 3, PHOSPHO1 block -5, ALR H2O2 inh 2, PfG6PD inh 32 and PfM18AAP inh 45*.
`Cc1c(NC(=O)CSc2nc(N)cc(N)n2)c(=O)n(-c2ccccc2)n1C` gave Cardio protect 1, ALR H2O2 inh 0 and PfG6PD inh 1.
Screening Cc1ccccc1CNC(=O)c1ccccc1SCC(=O)NCc1ccco1 returned Cardio protect 12 and PfG6PD inh 5.
`O=C(CSc1nncc2ccccc12)Nc1cccc(O)c1` gave Cardio protect 7, PHOSPHO1 block 2, PfG6PD inh 3 and PfM18AAP inh -3.
O=S(=O)(c1ccc(F)cc1)N1CCN(CC(O)COCC2CCCO2)CC1 (stereo not given) was read as Cardio protect -2 and PfG6PD inh -2.
`COc1cccc(CNc2ccc(N3CCC(C)CC3)cc2)c1OC` gave Cardio protect -10, PHOSPHO1 block -20, ALR H2O2 inh 98*, PfG6PD inh 48 and PfM18AAP inh 0.
Screening CCOc1cccc(/C=N/NC(=O)c2cc(C3CC3)[nH]n2)c1O returned Cardio protect 47, PHOSPHO1 block 20, ALR H2O2 inh 98*, PfG6PD inh -17 and PfM18AAP inh 11.
CCCCNC(=O)C1(C)CCCCN1C(=O)c1ccc(F)c(C)c1 (stereo not given) was read as Cardio protect 14.
For COc1cccc(-c2c(C(=O)N/N=C/c3sccc3C)nnn2-c2nonc2N)c1 the results were Cardio protect 3, PHOSPHO1 block 28, ALR H2O2 inh -5, PfG6PD inh 91* and PfM18AAP inh 5.
Screening Cc1ccccc1OCC(=O)Nc1ccccc1C(=O)N1CCCCC1 returned Cardio protect 4, PHOSPHO1 block 42, ALR H2O2 inh 86*, PfG6PD inh 2 and PfM18AAP inh 1.
`CCCCN(C(=O)C1=CC=CN2CCS(=O)(=O)N=C12)c1ccccc1` gave Cardio protect 1 and PfG6PD inh 1.
`Cc1ccc(S(=O)(=O)N2C[C@H]3[C@H]4C(=O)N(C)C(=O)[C@H]4CC(=O)[C@H]3[C@@H]2c2ccccc2Cl)cc1` gave Cardio protect 3.
For CCOC(=O)C1=C(C)N=c2s/c(=C\c3ccc(OCC(=O)O)cc3)c(=O)n2C1c1ccccc1 (stereo not given) the results were Cardio protect 12, PHOSPHO1 block 19, ALR H2O2 inh 98*, PfG6PD inh -13 and PfM18AAP inh 7.
Screening CC(=O)CNc1ccc(S(=O)(=O)N/N=C/c2ccccc2)cc1 returned Cardio protect 0, PHOSPHO1 block -35, PfG6PD inh 23 and PfM18AAP inh 4.
COc1cc(C(=O)N(Cc2ccccc2)c2cccc(C)c2)ccc1OCC(=O)N1CCOCC1 was read as Cardio protect 13 and PfG6PD inh 1.
`CCc1ccc(C(=O)CSc2nc3ccccc3c(=O)[nH]2)cc1` gave Cardio protect 17, PHOSPHO1 block 23, ALR H2O2 inh 14, PfG6PD inh -14 and PfM18AAP inh 2.
`O=C(CCNC(=O)c1ccccc1Cl)N/N=C\c1ccc(O)cc1` gave Cardio protect 1, PHOSPHO1 block -1, PfG6PD inh 43 and PfM18AAP inh -8.
Screening CCCC(=O)Nc1nnc(S(=O)(=O)N(CC)c2ccccc2)s1 returned Cardio protect -1, PHOSPHO1 block 35, PfG6PD inh -26 and PfM18AAP inh -8.
